Assay outcomes deposited in PubChem by National Center for Advancing Translational Sciences (NCATS).
Hits are enriched below; roughly 8.7% of the tested compounds scored in any of these assays.
Pf growth 96h: Primary qHTS for delayed death inhibitors of the malarial parasite plastid, 96 hour incubation | P. falciparum luciferase reporter growth, 96 h | Potency, µM (titrated, usually from 28.7 µM), most hits filed as inhibitors | actives 6.9% (n = 320,000) | AID 504834, 2011
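Cell-based qHTS: luciferase-tagged P. falciparum in erythrocytes (2% hematocrit, 0.05% parasitemia final) incubated with compounds for 96 hours, 37 C, 5% CO2; luciferase detection reagent then added and luminescence measured.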
Vaccinia Venus: qHTS for Stage-Specific Inhibitors of Vaccinia Orthopoxvirus: Venus Reporter Primary qHTS | Vaccinia virus Venus reporter expression, fluorescence | Potency, µM (titrated, usually from 36.5 µM), most hits filed as inhibitors | actives 0.46% (n = 330,000) | AID 720580, 2013; calls by dose curve; tested in A549 cells; further: nearly all actives have a fitted effect of over 30% in size
VACV mCherry inh: qHTS for Stage-Specific Inhibitors of Vaccinia Orthopoxvirus: mCherry Reporter Primary qHTS. Potency, µM (doses to about 36.5 µM), actives largely listed as inhibitors. AID 720579, 2013. actives 0.63% (n = 310,000). Vaccinia virus mCherry reporter infection, fluorescence; calls by dose curve; tested in A549 cells; further: nearly all actives have a fitted effect of over 35% in size
AMA1 RON2 block: qHTS for Inhibitors of AMA1-RON; Towards Development of Antimalarial Drug Lead: Primary Screen. Plasmodium falciparum AMA1 (3D7) - RON2 peptide interaction. Potency, µM (highest dose often 58.2 µM), usual class: inhibitors. AlphaScreen AMA1-biotinylated RON2 peptide binding. actives 0.2% (n = 360,000); further: nearly all actives have a fitted effect of over 45% in size
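AMA1 (3D7) with his tag at 25 nM final met compounds first, then biotinylated RON2 peptide at 25 nM; detection used donor plus acceptor beads, 10 µg/mL apiece, read by AlphaScreen after 30 min at room temperature.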
Pf growth 48h: Primary qHTS for delayed death inhibitors of the malarial parasite plastid, 48 hour incubation. P. falciparum luciferase growth in erythrocytes, 48 h. Potency, µM (doses to about 28.7 µM), usual class: inhibitors. actives 5.9% (n = 310,000). AID 504832, 2011
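Compounds are pin-transferred into medium, infected erythrocytes (2% hematocrit, 0.1% parasitemia final) are added, and plates sit one parasite generation at 37 C in 5% CO2. Detection reagent is then added and luminescence measured.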
A number is an active result. Unless noted, the call rests on the fitted dose curve; in most records, active means well fitted curve in the direction sought with a large enough effect; inconclusive means small, poorly fitted or top-dose-only effect, or another doubt; inactive means no such curve, though single readings can be large; an effect the other way counts as inactive or inconclusive.

Screening O=S(=O)(c1ccccc1)N1CCN(C(=S)NCCc2ccccc2)CC1 returned Pf growth 96h inconclusive, Vaccinia Venus inactive, VACV mCherry inh inactive, AMA1 RON2 block inactive and Pf growth 48h inconclusive.
Cc1ccc(NC(=O)CN(C)C(=O)COc2c(Cl)cc(Cl)c3ccc(C)nc23)cc1 was read as Pf growth 96h 1.7µM, AMA1 RON2 block inactive and Pf growth 48h 4.1µM.
For COc1cc2nc(NCc3ccccc3Cl)n3nc(-c4cccnc4)nc3c2cc1OC the results were Vaccinia Venus inactive and VACV mCherry inh inactive.
`CCN(CC)CCNc1cccc2sc3ccccc3c(=O)c12` gave Vaccinia Venus inconclusive, VACV mCherry inh inconclusive and AMA1 RON2 block inactive.
`C=CCN=C(NC#N)SC` gave Pf growth 96h inactive, Vaccinia Venus inactive, VACV mCherry inh inactive, AMA1 RON2 block inactive and Pf growth 48h 0.233µM.
For Cc1ccc(C(=O)CC2(O)C(=O)N(CN3CCOCC3)c3ccccc32)cc1 (centres undefined) the results were Pf growth 96h inactive, Vaccinia Venus inactive, AMA1 RON2 block inactive and Pf growth 48h inconclusive.
COc1cc(Cl)c(C)cc1NC(=O)CSc1nc2ccccc2o1 was read as Pf growth 96h 10µM, AMA1 RON2 block inactive and Pf growth 48h inactive.
For CC(C)(C)CC(C)(C)NCC(O)COc1c(F)cc(Br)cc1F (centres undefined) the results were Pf growth 96h 0.59µM, Vaccinia Venus inconclusive and AMA1 RON2 block inactive.
Screening COc1ccc(Nc2nc(-c3ccccc3)c3ccccc3n2)cc1 returned Pf growth 96h inactive, Vaccinia Venus inactive, VACV mCherry inh inactive, AMA1 RON2 block inactive and Pf growth 48h inactive.
For CCCCN(C)CCNC(=O)c1cc(-c2ccc(Cl)s2)nc2ccccc12 the results were Vaccinia Venus inactive and VACV mCherry inh inactive.
CCSc1ncc(Cl)c(C(=O)Nc2ccc(S(=O)(=O)Nc3ncccn3)cc2)n1 was read as Pf growth 96h inconclusive, Vaccinia Venus inactive, VACV mCherry inh inactive, AMA1 RON2 block inactive and Pf growth 48h inactive.
For C=CCn1c(SCC(=O)c2ccc(CNC(C)=O)o2)nc2ccccc2c1=O the results were Pf growth 96h 15µM, Vaccinia Venus 1.3µM and AMA1 RON2 block inactive.
COc1ccccc1Oc1c(C)oc2c(CN3CCN(CCO)CC3)c(O)ccc2c1=O was read as Pf growth 96h inactive, Vaccinia Venus inactive, AMA1 RON2 block inactive and Pf growth 48h inactive.
Screening CS(=O)(=O)N(CC(O)CON=C1c2ccccc2-c2ccccc21)c1ccc(F)cc1 (centres undefined) returned Pf growth 96h inconclusive, Vaccinia Venus inactive, VACV mCherry inh inactive, AMA1 RON2 block inactive and Pf growth 48h inconclusive.
Screening c1sc2[n+](c1C13CC4CC(CC(C4)C1)C3)CCS2 returned Pf growth 96h 2.94µM, Vaccinia Venus inactive, VACV mCherry inh inactive, AMA1 RON2 block inactive and Pf growth 48h 2.33µM.
For Oc1c(N=NC(=S)Nc2ccccc2F)c2ccccc2n1Cc1ccccc1Cl the results were Pf growth 96h inconclusive, AMA1 RON2 block inactive and Pf growth 48h 5.22µM.
For O=C(NCc1cccnc1)/C(=C\c1ccc(-c2cccc(Cl)c2)o1)S(=O)(=O)c1ccccc1 the results were Pf growth 96h inconclusive, Vaccinia Venus 10µM, VACV mCherry inh 11.2µM, AMA1 RON2 block inactive and Pf growth 48h 9.28µM.
O=c1[nH]c(C2CCCN(S(=O)(=O)c3ccccc3Cl)C2)nc2c1nnn2Cc1ccc(OC(F)(F)F)cc1 (centres undefined) was read as Vaccinia Venus inactive and VACV mCherry inh inactive.
Screening COC(=O)CN1C(=O)COc2ccc(S(=O)(=O)N3CCCCCC3)cc21 returned Pf growth 96h inconclusive, AMA1 RON2 block inactive and Pf growth 48h inactive.
`O=C(NCCS(=O)(=O)N1CCN(c2ccccc2F)CC1)c1ccccc1C(F)(F)F` gave Vaccinia Venus inactive and VACV mCherry inh inactive.
O=C(Nc1ccc(-c2nc3ccccc3[nH]2)cc1)c1ccc2c(c1)OCO2 was read as Pf growth 96h 5.2µM, Vaccinia Venus inconclusive, VACV mCherry inh inactive, AMA1 RON2 block inconclusive and Pf growth 48h 9.3µM.
CCNC(=S)N/N=C1\CCCCc2ccccc21 was read as Pf growth 96h inconclusive, Vaccinia Venus inactive, VACV mCherry inh inactive, AMA1 RON2 block inactive and Pf growth 48h 12µM.
COc1ccc(-n2c(=O)c3c(c4cc(OC)ccc4n3C)n(CC(=O)NCC3CCCO3)c2=O)cc1 (centres undefined) was read as Vaccinia Venus inactive and VACV mCherry inh inactive.
CCOc1ccc2c(c1)c(=O)c(S(=O)(=O)c1ccc(CC)cc1)cn2Cc1cccc(Cl)c1 was read as Vaccinia Venus inactive and VACV mCherry inh inactive.
`N#Cc1ccc(OCC(O)CN2CCN(CC(O)COc3ccc(C#N)cc3)CC2)cc1` (centres undefined) gave Pf growth 96h inconclusive, Vaccinia Venus inactive, VACV mCherry inh inactive, AMA1 RON2 block inactive and Pf growth 48h inactive.
For COc1cccc(CN(C)C(=O)c2cc(-c3ccc(F)cc3)nc3ccccc23)c1 the results were Pf growth 96h 13.1µM, Vaccinia Venus inactive, VACV mCherry inh inactive, AMA1 RON2 block inactive and Pf growth 48h inconclusive.
`COc1ccc(CCNC(=O)c2ccc(-n3c(C)cc4c3CCC(C)C4)cc2)cc1OC` (centres undefined) gave Vaccinia Venus inactive and VACV mCherry inh inactive.
Screening O=S1(=O)CCO[C@H]2CCCC[C@@H]2N1Cc1ccc(Cl)cc1 returned Vaccinia Venus inconclusive and VACV mCherry inh 10µM.
O=C(COc1ccc(Cl)cc1)NC1=NN(c2ccccc2)C(=O)C1 was read as Pf growth 96h 8.3µM, AMA1 RON2 block inactive and Pf growth 48h inactive.
O=C(CCCN1CCC(O)(c2ccc(Cl)cc2)CC1)c1ccc(F)cc1 was read as Pf growth 96h 6.57µM, Vaccinia Venus inactive, VACV mCherry inh inactive, AMA1 RON2 block inactive and Pf growth 48h 7.38µM.
Screening CCOC(=O)c1sc(NC(=O)c2nc3ncccn3n2)c(C(=O)OC(C)C)c1C returned Vaccinia Venus inactive and VACV mCherry inh inactive.
`Cc1cccc(C(=O)N2CCNC(=O)C2CC(=O)Nc2ccc(F)cc2)c1` (centres undefined) gave Vaccinia Venus inactive and VACV mCherry inh inactive.
For C=C(C)CNC(=S)N/N=C1\CCCCc2ccccc21 the results were Pf growth 96h 15µM, Vaccinia Venus inactive, VACV mCherry inh inactive, AMA1 RON2 block inactive and Pf growth 48h inconclusive.
Clc1ccccc1Nc1c2c(nc3ncnn13)CCC2 was read as Pf growth 96h 3.29µM, AMA1 RON2 block inactive and Pf growth 48h 11.7µM.
